Measurements taken from PubChem BioAssay (NCATS).
Records with an inconclusive call do not appear. Unmarked numbers belong to inactive results. Activity calls are given as the source filed them. Calls come from the whole dose curve; as a rule, active = well fitted curve in the direction sought with a large enough effect; inconclusive = small, poorly fitted or top-dose-only effect, or another doubt; inactive = no such curve, though single readings can be large; an effect the other way counts as inactive or inconclusive. Peptide text beside a SMILES is read from it.

assay: S16 Schwann cell viability assay (CellTiter-Glo assay) (AID 624031); conditions: S16 rat Schwann cells viability, 24 h; series mostly up to 25.7 µM; activity change, negative = cytotoxicity: at the top concentration;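 note: native untransfected S16 rat Schwann cells; cellular ATP luminescence as a viability measure; plate controls were DMSO-treated cells for no effect and cell-free wells for full effect; nearly all actives have a fitted effect of over 70% in size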
Summary of the method: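 Cells were seeded at 500-750 per well in phenol red-free DMEM with 10% FBS and left overnight. Compounds or DMSO were pinned in, incubation ran 24 h at 37 °C/5% CO2, then CellTiter-Glo reagent was added and luminescence measured.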

SMILES	activity change, negative = cytotoxicity
CCC(C)C(=O)OC1CCC=C2C=CC(C)C(CCC3CC(O)CC(=O)O3)[C@@H]21 (some centres not stated)	-2.67% [at 57.5 µM]
C[C@]1(c2ccccc2)OC(C(=O)O)=CC1=O	17.4% [at 57.5 µM]
OCC1OC([S-])[C@H](O)C(O)C1O.[Au+] (some centres not stated)	-24.9% [at 57.5 µM]
COC(=O)N/N=C/C1=C[N+](=O)c2ccccc2[N+]1=O	-3.53% [at 57.5 µM]
CNC1CC(N)[C@H](O)[C@@H](O[C@@H]2OC(CO)C3OC4(OC(C(N)CO)C(O)C(O)C4O)O[C@@H]3[C@H]2O)C1O (some centres not stated)	-4.26% [at 57.5 µM]
COC1C=CO[C@@]2(C)Oc3c(C)c(O)c4c(O)c(c(C=NN5CCN(C)CC5)c(O)c4c3C2=O)NC(=O)/C(C)=C\C=CC(C)C(O)[C@@H](C)C(O)C(C)[C@H](OC(C)=O)C1C (some centres not stated)	4.69% [at 57.5 µM]
CC(=O)N[C@@H]1C(O)OC(CO)C(O)C1O (some centres not stated)	10.2% [at 57.5 µM]
CCC(CCC(C)C1CCC2C3CC=C4CC(O)CC[C@@]4(C)C3CC[C@@]12C)C(C)C (some centres not stated)	1.71% [at 57.5 µM]
O=C1OC(CO)C(O)C(O)C1O (configuration not stated)	4.98% [at 57.5 µM]
CCCC(=O)O[C@]1(C(=O)CO)CCC2[C@@H]3CCC4=CC(=O)CC[C@]4(C)C3C(O)C[C@]21C (some centres not stated)	-3.78% [at 57.5 µM]
COC(=O)C(Cc1ccccc1)NC(=O)C(N)CC(=O)O (stereo not drawn) (H-Asp-Phe-OMe; configuration not given here)	-27.5% [at 57.5 µM]
CC[C@@]12CCCN3CCc4c(n(c5ccccc45)[C@](O)(C(=O)OC)C1)C32 (some centres not stated)	-5.3% [at 57.5 µM]
CC1(C)SC2C(N3C(=O)C(c4ccccc4)NC3(C)C)C(=O)N2C1C(=O)O (configuration not stated)	-13.7% [at 57.5 µM]
CC1CCC(C(C)C)C(=O)C1 (configuration not stated)	-2.6% [at 57.5 µM]
CC(C)C1CCC(C(=O)NC(Cc2ccccc2)C(=O)O)CC1 (configuration not stated)	-3.3% [at 57.5 µM]
COc1ccc2cc(C(C)CO)ccc2c1 (configuration not stated)	6.63% [at 57.5 µM]
CNC1C(OC2C(O[C@@H]3C(O)C(O)[C@@H](N=C(N)N)C(O)C3N=C(N)N)OC(C)[C@@]2(O)CO)OC(CO)C(O)C1O (some centres not stated)	15.2% [at 57.5 µM]
CC1C2CCC3C4CC=C5CC(N(C)C)CC[C@@]5(C)C4CC[C@@]32CN1C (some centres not stated)	-1.62% [at 57.5 µM]
C[C@]12C=CC(=O)C=C1CCC1C2C(O)C[C@]2(C)C1CC[C@]2(O)C(=O)CO (some centres not stated)	-3.9% [at 57.5 µM]
CN(C)CCc1c[nH]c2ccc(CC3COC(=O)N3)cc12 (configuration not stated)	2.76% [at 57.5 µM]
NCC1CCC(N)C(O[C@@H]2C(O)[C@H](O[C@H]3OC(CO)C(O)C(N)C3O)[C@@H](N)C[C@H]2N)O1 (some centres not stated)	3.79% [at 57.5 µM]
OCC1O[C@H](OC2C(CO)O[C@@](O)(CO)C2O)C(O)C(O)C1O (some centres not stated)	2.74% [at 57.5 µM]
CC1(C)OC2CO[C@]3(COS(N)(=O)=O)OC(C)(C)OC3C2O1 (some centres not stated)	7.53% [at 57.5 µM]
CC(=O)OC1CCC2C3CCc4cc(O)ccc4C3CCC12C (configuration not stated)	-29% [at 57.5 µM]
COc1cc(C2c3cc4c(cc3C(O[C@@H]3OC5COC(c6cccs6)OC5C(O)C3O)C3COC(=O)C23)OCO4)cc(OC)c1O (some centres not stated)	-27.3% [at 57.5 µM]

assay: S16 Schwann cell PMP22 intronic element firefly luciferase assay (AID 624032); conditions: S16 rat Schwann cells, PMP22 element FLuc, 24 h; series mostly up to 25.7 µM; activity change, negative = inhibition: at the top concentration; note: nearly all actives have a fitted effect of over 30% in size; note: potency is the fitted concentration of half-maximal effect;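 for activity change, negative = inhibition: plate controls were DMSO for no effect and PTC124 positive control mean for full effect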
Summary of the method: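 Rat S16 Schwann cells stably carrying a PMP22 intronic element-driven Fluc reporter were seeded overnight, then exposed to compounds for 24 h at 37 °C. Luminescence was normalized to PTC124 (positive control) and DMSO (0% activity).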

SMILES	activity change, negative = inhibition	Potency
CCC(C)C(=O)OC1CCC=C2C=CC(C)C(CCC3CC(O)CC(=O)O3)[C@@H]21 (some centres not stated)	15.5% [at 57.5 µM]	–
C[C@]1(c2ccccc2)OC(C(=O)O)=CC1=O	-0.48% [at 57.5 µM]	–
OCC1OC([S-])[C@H](O)C(O)C1O.[Au+] (some centres not stated)	-17.9% [at 57.5 µM]	–
COC(=O)N/N=C/C1=C[N+](=O)c2ccccc2[N+]1=O	0.1% [at 57.5 µM]	–
CN1CC(=O)N=C1N	6.94% [at 57.5 µM]	–
CNC1CC(N)[C@H](O)[C@@H](O[C@@H]2OC(CO)C3OC4(OC(C(N)CO)C(O)C(O)C4O)O[C@@H]3[C@H]2O)C1O (some centres not stated)	-5.15% [at 57.5 µM]	–
COC1C=CO[C@@]2(C)Oc3c(C)c(O)c4c(O)c(c(C=NN5CCN(C)CC5)c(O)c4c3C2=O)NC(=O)/C(C)=C\C=CC(C)C(O)[C@@H](C)C(O)C(C)[C@H](OC(C)=O)C1C (some centres not stated)	–	20.3 µM (active)
CC(=O)N[C@@H]1C(O)OC(CO)C(O)C1O (some centres not stated)	-2.49% [at 57.5 µM]	–
CCC(CCC(C)C1CCC2C3CC=C4CC(O)CC[C@@]4(C)C3CC[C@@]12C)C(C)C (some centres not stated)	-25.3% [at 57.5 µM]	–
COc1ccc(CC(N)C(=O)NC2C(CO)OC(n3cnc4c(N(C)C)ncnc43)C2O)cc1 (configuration not stated)	–	1.28 µM (active)
CCCC(=O)O[C@]1(C(=O)CO)CCC2[C@@H]3CCC4=CC(=O)CC[C@]4(C)C3C(O)C[C@]21C (some centres not stated)	1.27% [at 57.5 µM]	–
COC(=O)C(Cc1ccccc1)NC(=O)C(N)CC(=O)O (stereo not drawn) (H-Asp-Phe-OMe; configuration not given here)	32.6% [at 57.5 µM]	–
CC[C@@]12CCCN3CCc4c(n(c5ccccc45)[C@](O)(C(=O)OC)C1)C32 (some centres not stated)	-4.34% [at 57.5 µM]	–
CC1(C)SC2C(N3C(=O)C(c4ccccc4)NC3(C)C)C(=O)N2C1C(=O)O (configuration not stated)	2.08% [at 57.5 µM]	–
CC1CCC(C(C)C)C(=O)C1 (configuration not stated)	-0.875% [at 57.5 µM]	–
CC(C)C1CCC(C(=O)NC(Cc2ccccc2)C(=O)O)CC1 (configuration not stated)	12.8% [at 57.5 µM]	–
COc1ccc2cc(C(C)CO)ccc2c1 (configuration not stated)	10.3% [at 57.5 µM]	–
COc1ccc2cc1Oc1ccc(cc1)CC1c3c(cc4c(c3Oc3cc5c(cc3OC)CCN(C)C5C2)OCO4)CCN1C (configuration not stated)	2.57% [at 57.5 µM]	–
CC1C2CCC3C4CC=C5CC(N(C)C)CC[C@@]5(C)C4CC[C@@]32CN1C (some centres not stated)	-16.3% [at 57.5 µM]	–
C[C@]12C=CC(=O)C=C1CCC1C2C(O)C[C@]2(C)C1CC[C@]2(O)C(=O)CO (some centres not stated)	18.8% [at 57.5 µM]	–
CCOC(=O)C1=CC(OC(CC)CC)C(NC(C)=O)C(N)C1 (configuration not stated)	11.1% [at 57.5 µM]	–
CN(C)CCc1c[nH]c2ccc(CC3COC(=O)N3)cc12 (configuration not stated)	8.57% [at 57.5 µM]	–
NCC1CCC(N)C(O[C@@H]2C(O)[C@H](O[C@H]3OC(CO)C(O)C(N)C3O)[C@@H](N)C[C@H]2N)O1 (some centres not stated)	12.8% [at 57.5 µM]	–
OCC1O[C@H](OC2C(CO)O[C@@](O)(CO)C2O)C(O)C(O)C1O (some centres not stated)	50.5% [at 57.5 µM]	–
CC1(C)OC2CO[C@]3(COS(N)(=O)=O)OC(C)(C)OC3C2O1 (some centres not stated)	-3.34% [at 57.5 µM]	–
CC(=O)OC1CCC2C3CCc4cc(O)ccc4C3CCC12C (configuration not stated)	-31.5% [at 57.5 µM]	–
CN(C)CCCOC1C(C(O)CO)OC2OC(C)(C)O[C@@H]21 (some centres not stated)	52.3% [at 57.5 µM]	–
